Compounds without any hit were thinned out: in the full panel of roughly 83,000, 20% have a hit.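 Note: values are percent growth. 100 is the growth of untreated cells, values between 100 and 0 indicate rising inhibition; between -100 and 0 indicates cell death.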 A number with no mark means an inactive call. The source made the active and inactive calls. How the source made its calls: active means growth percent below 10; inactive means the rest.

For this assay, the system named is MDA-MB-468 breast. Nature of the assay: NCI-60 one-dose screen, 48 h (100 = growth as untreated, 0 = no growth, -100 = all killed). Particulars: 10 µM unless noted.
Take `CCSc1nnc2c3cc(Br)ccc3n(C)c2n1`: the growth was 115%. For `CCCCCCNC(=O)Oc1ccc(/C(=C(/C)c2ccc(Cl)cc2)c2ccc(OCCN3CCCC3)cc2)cc1` the value was 62.6%; for `CCOC(=O)C/C(C)=N\NC(=O)c1ccncc1`, 110%. For `COc1ccc(CCN2C(=O)C(C)(C)SC2=S)cc1OC`, the growth is 105%.

Consider `O=C1OCC2=C1C(c1ccccc1)c1cc3c(cc1N2CCO)CCC3` (stereo unspecified), for which the growth was 15%.

`N#Cc1c(-c2ccc(F)cc2)cc(-c2cccc(Cl)c2)[nH]c1=O`: the growth is 81.4%. For `COc1ccc2c(c1)nc(N)c1c3ccccc3cn21` the value was 58.5%.

Consider `C=CC[Se]C(=O)Cc1c(C)n(C(=O)c2ccc(Cl)cc2)c2ccc(OC)cc12`, for which the growth is -37.5% (active).

Turning to `C=CC(=O)Nc1ccc(Nc2nccc(-c3ccc(N4CCCC4)c(C#N)c3)n2)cc1`, the growth is -9.73% (active). Regarding `CC[N+](CC)=c1ccc2nc3c(cc(N)c4ccccc43)oc-2c1`, the growth is -5.04% (active).

As for `O=c1c2ccccc2c(Br)c(Br)c2ccccc12`, the growth is 8.15% (active).

For `COc1cnc2c(c1)C(=O)c1c-2n(CCCNCCN2CCOCC2)c(=O)c2cc([N+](=O)[O-])ccc12`, the growth was -27% (active).

Take `CC(C)(C)OC(=O)N1C/C(=C\c2ccoc2)C(=O)/C(=C/c2ccoc2)C1`: the growth was 97.3%. For `C[C@@H](c1ccc2c(c1)[nH]c1ccc(Cl)cc12)c1nc2ccc(Cl)cc2[nH]1` the value was -37.4% (active); for `O=[n+]1c2ccccc2n([O-])c2cc(Cl)ccc21`, -15.4% (active). With `Cc1ccnc2c1ccc1c(C)ccnc12`, the growth was -17.8% (active).
